# Inconclusive results are not listed. A call without a number means that no potency is given here. Activity calls are given as the source filed them. Unless noted, calls come from the whole dose curve; as a rule, active = well fitted curve in the direction sought with a large enough effect; inconclusive = small, poorly fitted or top-dose-only effect, or another doubt; inactive = no such curve, though single readings can be large; an effect the other way counts as inactive or inconclusive.
# Key:
# [1] = AP1 Signaling Pathway (AID 357; active = well fitted curve in either direction with a large enough effect, not every such curve was filed as active;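 note: ME-180 reporter cells stimulated with EGF at its EC50 level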); settings: ME-180 AP-1-bla reporter, EGF-induced, beta-lactamase ratio, 5 h; at 38 µM (top of the series)
# Procedure, shortened: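 Modulation of EGF-driven AP-1 transcription was assessed with a beta-lactamase reporter in ME-180 cells. Compound and EC50 EGF were co-incubated 5 hours at 37 °C before 2.5-hour CCF4 loading at room temperature and dual-emission reading.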
# [2] = molecular target: Cytochrome P450 1A2 (Homo sapiens) (UniProt P05177); assay: p450-cyp1a2 (AID 410; calls by dose curve)
# Procedure, shortened: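 20nM CYP1A2, 100uM Luciferin-ME (=Km), 100mM KPO4; cpd 10 min RT; +NADPH regen, 60 min RT; stop/detect 20 min; luminescence. Normalized to furafylline 57 uM = full inhibition.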
# [3] = NFAT Signaling Pathway (AID 444; active = well fitted curve in either direction with a large enough effect, not every such curve was filed as active;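 note: carbachol stimulus at about its EC50 of 1 µM final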); settings: Jurkat NFAT-bla M1, carbachol, beta-lactamase ratio, 5 h; at 38 µM (top of the series)
# Procedure, shortened: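 Read-out: CCF4 FRET ratio (460 nm/530 nm) after 1 h RT dye loading, used for %activity and AC50 from titration series. Cells: Jurkat NFAT-β-lactamase/M1 line, treated with compound plus 1 uM carbachol for 5 h, 37 °C.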
# [4] = Stat Signaling Pathway (AID 446; active = well fitted curve in either direction with a large enough effect, not every such curve was filed as active;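 note: ME-180 cervical cancer cells given 40 pM IL-6 alongside compound; SIE-controlled beta-lactamase reporter measured as 460/530 nm FRET emission ratio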); settings: ME-180 (cervical carcinoma) SIE beta-lactamase reporter, IL-6 stimulated, 5 h; at 38 µM (top of the series)
# Procedure, shortened: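 FRET read-out (405 nm excitation, 460/530 nm emission) of a beta-lactamase reporter under a STAT-inducible element in ME-180 cervical carcinoma cells. Cells with compound receive 40 pM IL-6 for 5 h. Values are normalised to AC90 stimulation and AC90 JAK-inhibitor controls.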
# [5] = molecular target: Glucocorticoid receptor (Homo sapiens) (UniProt P04150); assay: GR-GFP Redistribution (AID 450;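 active = compounds whose dose series gives a full or clear partial fitted curve of increased nuclear translocation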; note: potency is the fitted concentration of half-maximal effect); settings: U2OS GR-GFP nuclear translocation, laser cytometry, 2 h
# [6] = molecular target: Glucocorticoid receptor (Homo sapiens) (UniProt P04150); assay: GR-EFC Redistribution (AID 451; calls by dose curve; note: potency is the fitted concentration of half-maximal effect); settings: CHO-K1 GR-EFC translocation, beta-gal luminescence, 2 h
# Procedure, shortened: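 Translocation of GR-ED fusion to nuclear EA restores b-gal, read by luminescence after 1 h room-temperature detection. Engineered CHO-K1 biosensor cells, 1,000/well, exposed 2 h at 37 C to titrations up to 46 uM final.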
# [7] = molecular target: Mitogen-activated protein kinase 10 (Mus musculus) (UniProt Q61831); assay: JNK3 AlphaScreen Assay (AID 530; active = well fitted curve in either direction with a large enough effect, not every such curve was filed as active;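 note: kinase came from lysate of stimulated human HepG2 cells; signal reports phosphorylation of biotinylated GST-cJun 1-79 at Ser73 with 10 µM ATP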)
# Procedure, shortened: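 Kinase buffer: 20 mM Tris-HCl pH 7.6, 10 mM MgCl2, 1 mM DTT, 0.1 mM Na3VO4, 0.01% Tween-20; ATP 10 uM. Substrate biotin-GST-cJun(1-79), enzyme from activated HepG2 lysates. Detection by Ser73 phospho-antibody AlphaScreen.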
# [8] = molecular target: 3',5'-cyclic-AMP phosphodiesterase 4B (Homo sapiens) (UniProt Q07343); assay: qHTS Assay for Inhibitors of PDE-IV (AID 607; active = well fitted activation curve with a large enough effect in the main read-out, with a control signal flat, not every such curve was filed as active)
# Procedure, shortened: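 Cell-based read-out of cAMP via a modified cyclic nucleotide-gated channel and membrane potential dye (535/590 nm) in HEK293 cells expressing PDE4 endogenously. Compounds tested up to 22.9 uM final; 100 uM RO 20-1724 reference.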
# [9] = molecular target: Guanine nucleotide-binding protein G(i) subunit alpha-1 (Homo sapiens) (UniProt P63096); assay: qHTS Assay for Inhibitors of RGS12 GoLoco Motif Activity (Green Fluorophore) (AID 879);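 note: negative values mean loss of peptide binding seen as reduced polarization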
# Procedure, shortened: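 A drop in FITC polarization marked displacement of the FITC-tagged RGS12 GoLoco peptide (10 nM) from Gαi1 (50 nM). Compounds were incubated 10 min at room temperature in Tris pH 7.5 buffer containing 150 mM NaCl, 0.1 mM GDP and 0.05% NP40; unlabeled peptide titration served as control.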
# [10] = qHTS Assay for Identification of Small Molecule Agonists for Thrombopoietin (TPO) Signaling Pathway (AID 917)
# Procedure, shortened: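 Quantitative HTS for pathway activators: compounds were pin-transferred onto IL-3-starved Ba/F3 cells expressing human TPO receptor, TPO was added at its EC50 (26 pM final), and after 24 hrs at 37 C reporter luciferase was measured.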
# [11] = molecular target: Pyruvate kinase (Leishmania mexicana) (UniProt Q27686); assay: qHTS Validation Assay for Inhibitors of Leishmania Mexicana Pyruvate Kinase (AID 945)
# Procedure, shortened: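 qHTS eight-point titrations against 0.2 nM LmPYK (E451W) in imidazole buffer pH 7.2 with 0.5 mM PEP, 0.1 mM ADP; 1 h, room temperature. Readout: PKLight luminescence, normalized to neutral DMSO wells.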
# [12] = molecular target: Pyruvate kinase PKM (Homo sapiens) (UniProt P14618); assay: qHTS Assay for Activators of Human Muscle Pyruvate Kinase (AID 954; active = well fitted curve in the direction sought with a large enough effect, not every such curve was filed as active)
# Procedure, shortened: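 ATP production by PKM2 detected via luciferase luminescence after 1 h room-temperature reaction (0.1 nM enzyme, PEP at Km 0.5 mM, ADP 0.1 mM, pH 7.2 imidazole buffer). Inhibition scaled to no-enzyme control; activation referenced to 0.3 nM enzyme wells.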
# [13] = molecular target: alpha-glucosidase (Oryza sativa, rice) (UniProt Q653V4); assay: Counterscreen for Glucocerebrosidase Inhibitors: qHTS Assay for Rice alpha-Glucosidase at pH 5.0 (AID 997)
# Procedure, shortened: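 Endpoint fluorogenic assay at pH 5.0: compounds (0.7 nM to 77 uM) titrated against 4 nM rice enzyme and 400 uM 4-MU-alpha-glucoside for 20 min at room temperature; NaOH/glycine stop, read ex 365/em 440 nm, Hill-fitted AC50.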
# [14] = Validation of Assay for Modulators of Lamin A Splicing (AID 1459; active = well fitted curve in the direction sought with a large enough effect in the signal ratio; the % refers to the signal ratio;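 note: cells exposed to compound for two days before reading; ratio rise marks activators and ratio drop marks inhibitors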)
# Procedure, shortened: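 Splicing correction is reported by an EGFP-containing lamin A minigene in stably transfected S3 HeLa cells, while DsRed2 controls for viability and nonspecific signal. Cells are exposed to compounds for 48 hrs before the GFP over RFP ratio is taken.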
# [15] = qHTS Assay for Lipid Storage Modulators (AID 1519; calls by dose curve); settings: Drosophila S3 cells, BODIPY lipid droplet/cell ratio, laser cytometry, cells loaded with oleic acid
# Procedure, shortened: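 Cells seeded at 5,000 per well were treated with compounds over a concentration series and loaded with oleic acid (400 uM, as added). Lipid droplet fluorescence (488 nm excitation, 500-530 nm channel) was read by laser-scanning cytometry and normalized to 20 uM Triacsin C.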
# [16] = molecular target: DNA repair nuclease/redox regulator APEX1 (Homo sapiens) (UniProt P27695); assay: qHTS Validation Assay for Inhibitors of the Human Apurinic/apyrimidinic Endonuclease 1 (APE1) (AID 1705;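 note: TAMRA fluorescence gain over two minutes as APE1 cuts a quenched THF abasic duplex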)
# Procedure, shortened: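 Endonuclease activity of human APE1 is followed as dequenching when the enzyme incises a tetrahydrofuran abasic site in a short duplex labelled 5'-TAMRA/3'-BHQ-2 (50 nM final), after 15 min enzyme–compound preincubation at room temperature.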
# [17] = molecular target: Endonuclease 4 (Escherichia coli (strain K12)) (UniProt P0A6C1); assay: Counterscreen for APE1 Inhibitors: qHTS Validation Assay for Inhibitors of Endonuclease IV (AID 1708)
# Procedure, shortened: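 The reaction buffer contained 50 mM Tris-HCl pH 7.5, 50 mM NaCl, 2 mM MgCl2, 1 mM DTT and 0.01% Tween-20. Incision of a 50 nM fluorophore/quencher THF substrate by 2 nM enzyme was measured kinetically.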
# [18] = qHTS for differential inhibitors of proliferation of Plasmodium falciparum line 7G8 (AID 1815);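 note: parasite growth measured after three days of incubation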
# Sequence of Glucocorticoid receptor (Homo sapiens) (P04150 whole entry, looked up, the tested form may be a part): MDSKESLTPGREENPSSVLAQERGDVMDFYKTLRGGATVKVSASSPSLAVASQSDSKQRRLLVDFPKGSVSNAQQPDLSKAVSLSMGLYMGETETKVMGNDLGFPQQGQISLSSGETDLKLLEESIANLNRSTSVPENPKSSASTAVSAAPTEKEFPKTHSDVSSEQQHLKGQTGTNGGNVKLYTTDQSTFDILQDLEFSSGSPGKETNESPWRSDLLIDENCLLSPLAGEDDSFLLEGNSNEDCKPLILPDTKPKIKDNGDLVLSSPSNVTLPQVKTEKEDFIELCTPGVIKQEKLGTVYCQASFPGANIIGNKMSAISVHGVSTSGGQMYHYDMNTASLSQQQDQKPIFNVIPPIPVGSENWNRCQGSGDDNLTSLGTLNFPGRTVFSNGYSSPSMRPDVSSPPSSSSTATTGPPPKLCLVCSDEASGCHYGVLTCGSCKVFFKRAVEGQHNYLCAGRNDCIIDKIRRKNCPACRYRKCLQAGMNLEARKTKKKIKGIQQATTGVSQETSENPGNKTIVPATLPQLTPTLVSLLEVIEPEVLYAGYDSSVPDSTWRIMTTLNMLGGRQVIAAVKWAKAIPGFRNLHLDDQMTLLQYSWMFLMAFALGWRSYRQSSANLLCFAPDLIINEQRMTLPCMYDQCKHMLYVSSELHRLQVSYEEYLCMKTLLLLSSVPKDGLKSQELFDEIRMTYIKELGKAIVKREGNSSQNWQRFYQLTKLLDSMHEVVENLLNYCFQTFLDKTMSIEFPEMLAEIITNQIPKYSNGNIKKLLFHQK
# Sequence of 3',5'-cyclic-AMP phosphodiesterase 4B (Homo sapiens) (Q07343 whole entry, looked up): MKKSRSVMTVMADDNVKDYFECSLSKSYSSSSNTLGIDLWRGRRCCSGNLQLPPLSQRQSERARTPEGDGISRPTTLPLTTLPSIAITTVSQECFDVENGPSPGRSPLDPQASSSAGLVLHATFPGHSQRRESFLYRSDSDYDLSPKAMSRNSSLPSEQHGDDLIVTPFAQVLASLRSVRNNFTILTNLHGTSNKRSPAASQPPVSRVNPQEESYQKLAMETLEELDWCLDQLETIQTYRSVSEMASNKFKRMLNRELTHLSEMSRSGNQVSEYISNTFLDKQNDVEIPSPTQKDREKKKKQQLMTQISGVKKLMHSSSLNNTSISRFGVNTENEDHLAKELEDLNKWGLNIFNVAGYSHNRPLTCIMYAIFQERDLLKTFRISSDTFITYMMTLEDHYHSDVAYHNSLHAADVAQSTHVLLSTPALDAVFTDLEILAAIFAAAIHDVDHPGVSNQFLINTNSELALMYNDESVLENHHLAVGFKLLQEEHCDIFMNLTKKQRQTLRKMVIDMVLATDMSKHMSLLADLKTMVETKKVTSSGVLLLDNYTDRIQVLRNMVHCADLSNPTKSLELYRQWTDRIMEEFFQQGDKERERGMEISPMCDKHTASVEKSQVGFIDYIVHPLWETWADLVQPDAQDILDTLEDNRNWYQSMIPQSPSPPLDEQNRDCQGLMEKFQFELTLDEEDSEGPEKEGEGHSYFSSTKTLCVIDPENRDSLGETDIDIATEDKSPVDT
# Sequence of Guanine nucleotide-binding protein G(i) subunit alpha-1 (Homo sapiens) (P63096 whole entry, looked up): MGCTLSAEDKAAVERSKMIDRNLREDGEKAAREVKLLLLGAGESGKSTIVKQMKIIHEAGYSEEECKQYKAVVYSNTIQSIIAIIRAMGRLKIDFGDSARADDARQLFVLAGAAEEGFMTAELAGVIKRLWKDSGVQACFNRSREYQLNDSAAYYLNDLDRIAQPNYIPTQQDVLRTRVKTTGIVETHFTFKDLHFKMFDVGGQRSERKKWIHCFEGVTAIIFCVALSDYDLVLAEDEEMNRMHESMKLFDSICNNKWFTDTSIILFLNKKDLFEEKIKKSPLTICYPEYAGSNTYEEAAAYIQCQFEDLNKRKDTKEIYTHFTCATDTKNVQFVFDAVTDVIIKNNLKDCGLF
# Sequence of Cytochrome P450 1A2 (Homo sapiens) (P05177 whole entry, looked up): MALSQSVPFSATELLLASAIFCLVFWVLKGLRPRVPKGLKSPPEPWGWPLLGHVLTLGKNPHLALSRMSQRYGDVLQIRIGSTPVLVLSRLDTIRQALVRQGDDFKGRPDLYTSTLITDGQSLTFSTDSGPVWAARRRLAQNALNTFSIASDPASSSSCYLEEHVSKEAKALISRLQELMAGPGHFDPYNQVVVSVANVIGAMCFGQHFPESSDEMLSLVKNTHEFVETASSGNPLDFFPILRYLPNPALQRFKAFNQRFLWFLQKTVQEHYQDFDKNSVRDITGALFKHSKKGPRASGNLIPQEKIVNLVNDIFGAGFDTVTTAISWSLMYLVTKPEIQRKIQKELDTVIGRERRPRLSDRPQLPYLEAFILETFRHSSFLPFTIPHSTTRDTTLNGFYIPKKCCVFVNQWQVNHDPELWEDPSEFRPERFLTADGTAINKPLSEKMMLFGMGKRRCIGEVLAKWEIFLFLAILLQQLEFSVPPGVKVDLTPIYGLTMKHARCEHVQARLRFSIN
# Sequence of Pyruvate kinase (Leishmania mexicana) (Q27686 2-499 E452W): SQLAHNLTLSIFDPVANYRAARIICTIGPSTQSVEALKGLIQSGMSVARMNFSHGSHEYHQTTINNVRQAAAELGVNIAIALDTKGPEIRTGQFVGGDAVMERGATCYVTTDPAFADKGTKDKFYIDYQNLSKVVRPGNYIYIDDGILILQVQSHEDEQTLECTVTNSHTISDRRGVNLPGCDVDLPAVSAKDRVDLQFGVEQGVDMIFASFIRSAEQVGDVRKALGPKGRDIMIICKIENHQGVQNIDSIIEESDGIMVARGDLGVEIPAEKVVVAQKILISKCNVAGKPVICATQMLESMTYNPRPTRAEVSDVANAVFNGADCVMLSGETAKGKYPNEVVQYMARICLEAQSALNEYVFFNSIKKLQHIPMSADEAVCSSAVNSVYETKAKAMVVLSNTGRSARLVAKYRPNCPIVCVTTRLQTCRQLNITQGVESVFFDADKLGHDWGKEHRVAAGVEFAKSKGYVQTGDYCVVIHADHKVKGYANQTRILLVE
# Sequence of DNA repair nuclease/redox regulator APEX1 (Homo sapiens) (P27695 whole entry, looked up): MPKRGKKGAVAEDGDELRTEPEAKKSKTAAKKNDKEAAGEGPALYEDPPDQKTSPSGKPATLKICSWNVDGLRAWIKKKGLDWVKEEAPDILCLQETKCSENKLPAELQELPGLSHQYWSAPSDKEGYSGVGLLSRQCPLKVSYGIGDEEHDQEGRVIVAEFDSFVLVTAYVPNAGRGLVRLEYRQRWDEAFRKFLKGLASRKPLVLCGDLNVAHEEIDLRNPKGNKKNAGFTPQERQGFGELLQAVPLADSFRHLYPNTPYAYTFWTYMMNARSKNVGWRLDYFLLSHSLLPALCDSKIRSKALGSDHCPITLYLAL
# Sequence of Pyruvate kinase PKM (Homo sapiens) (P14618 whole entry, looked up): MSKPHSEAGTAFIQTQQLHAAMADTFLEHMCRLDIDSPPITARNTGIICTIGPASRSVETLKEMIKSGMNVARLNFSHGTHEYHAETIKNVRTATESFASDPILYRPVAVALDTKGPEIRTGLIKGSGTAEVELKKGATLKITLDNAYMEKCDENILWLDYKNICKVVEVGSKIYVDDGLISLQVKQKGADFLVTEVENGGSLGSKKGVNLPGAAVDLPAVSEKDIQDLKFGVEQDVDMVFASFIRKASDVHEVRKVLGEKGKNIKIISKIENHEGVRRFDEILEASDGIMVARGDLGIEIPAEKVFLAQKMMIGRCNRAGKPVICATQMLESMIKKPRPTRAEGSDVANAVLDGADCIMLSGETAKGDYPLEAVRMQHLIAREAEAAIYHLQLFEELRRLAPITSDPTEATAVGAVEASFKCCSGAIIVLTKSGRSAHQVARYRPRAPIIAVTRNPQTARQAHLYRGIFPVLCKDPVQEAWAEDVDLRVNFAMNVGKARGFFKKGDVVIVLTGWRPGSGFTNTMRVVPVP
compound,measurement,setting,value
Cc1cccc(C)c1NC(=O)C[N+](C)(C)C,"activity change, negative = inhibition",[1],0.892% (inactive)
same,Potency,[2],inactive
same,"activity change, negative = inhibition",[3],11.6% (inactive)
same,"activity, negative = inhibition",[4],8.11% (inactive)
same,Potency,[5],> 46 µM (inactive)
same,Potency,[6],> 46 µM (inactive)
same,Potency,[7],inactive
same,Potency,[8],inactive
same,outcome,[9],inactive
same,Potency,[10],inactive
same,Potency,[11],inactive
same,outcome,[12],inactive
same,outcome,[13],inactive
same,outcome,[14],inactive
same,"activity change, negative = inhibition",[15]; at 57.5 µM (top of the series),-1.34% (inactive)
same,max response,[15]; measured here: cell count channel max response,-10.6%
same,max response,[15]; measured here: lipid channel max response,-11.6%
same,Potency,[16],inactive
same,Potency,[17],inactive
same,Potency,[18],inactive
